Assay results reported in PubChem BioAssay AID1948 (National Center for Advancing Translational Sciences (NCATS), 2009).
Screen size: about 110,000 compounds; about 20 (0.02%) were called active. Inconclusive results (about 2%) are left out. Calls follow the shape of the dose curve; as a rule, active = well fitted activation curve with a large enough effect; inconclusive = small, poorly fitted or top-dose-only effect; inactive = no such curve, though single readings can be large or run the other way. The entries come from a sample that favours actives as a whole.

Assay: qHTS Assay for Compounds that Induce Erasure of Genomic Imprints;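 also: 0% = negative control wells on the plate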
Settings: mouse ES Peg3-LacZ reporter, beta-gal luminescence, 40 h; series mostly up to 10.9 µM; activity change, positive = activation: at the top concentration
Excerpt: qHTS Assay for Compounds that Induce Erasure of Genomic Imprints NIH Chemical Genomics Center [NCGC] NIH Molecular Libraries Screening Centers Network [MLSCN] Assay Submitter (PI): JEFFRIES, SEAN, NCGC, University of Cambridge NCGC Peg3 Imprinting Assay Overview Genomic imprinting is the epigenetic process whereby genes are expressed in a parent of origin fashion. […] Unlike some forms of epigenetic silencing that can be overcome by overexpression of transcription factors, genomic imprinting stably represses the expression of one allele despite potentially high levels of expression from the other allele. […] During mouse embryonic day 11.5 imprints are erased in PGCs so that sex specific imprints can be reestablished during gametogenesis. Embryonic germ (EG) cells can be derived from developing PGCs at embryonic day 11.5 and these cells often lack genomic imprints. […] Embryonic stem (ES) cells are a cell type similar to EG cells in phenotype and transcriptional profile, yet ES cells maintain genomic imprints. This similarity between ES and EG cells prompted us to use ES cells to look for factors which could induce imprint erasure. To investigate the stability of genomic imprinting, ES cells were derived from mice with an insertion of a LacZ-Neomycin reporter construct in the Peg3 locus. Peg3 is an imprinted locus where gene expression is restricted to the paternal allele. […] Using LacZ expression we are able to monitor the state of the Peg3 imprint. In order to dissect the mechanisms involved in imprint erasure using a forward chemical genetics approach we developed a cell based phenotype assay using an endogenous silence imprinted locus. This assay utilizes maternally inherited Peg3LacZ-Neo ES cells by monitoring the LacZ expression from the normally silent Peg3 allele. To facilitate screening, high-density feeder-free ES cell culture has been optimized so that ES cells can be grown in 1536 for over four days without feeding or washes. The assay uses a luminescence based read out for LacZ activity and is a homogenous assay optimal for HTS.
NCGC Peg3 Imprinting Assay Protocol Summary ES cell lines were derived from blastocysts taken from Peg3LacZ-Neo x129 matings. Lines were sexed and genotyped for the Peg3LacZ-Neo allele. Female cells carrying the reporter allele were used in this study. Cells were derived on a layer of mouse embryonic fibroblasts and passaged multiple times before switching to feeder free culture. Cells were maintained feeder free on gelatin coated dishes in DMEM/F12 media supplemented with 15% FBS, 2mM L-glutamine, 100 units/ml penicillin, 100ug/ml streptomycin, 0.1mM MEM nonessential amino acids, 1mM sodium pyruvate, 0.1% sodium bicarbonate, 0.1mM 2-Mercaptoethanol, and 400 units/ml leukemia inhibitory factor (LIF) at 37C with 5% CO2. The assay was performed in 1536-well format. A single luminescence read was taken at the end of the assay and the data was normalized by plate to internal negative controls. Maximum efficacy and AC50 values were calculated from dose-response data using the standard Hill equation. 1536 well plates were filled with 0.5ul of 0.1% gelatin per well, spun down and incubated for at least 30 min at 37C. The ES cells were then trypsini Peg3 1536-well assay protocol: (1)Plate 0.5ul/well 0.1% gelatin in white tissue culture treated 1536-well plates, spin and incubate at 37C for at least 30 min. (2)Add 5ul/well (300 cells) of ES cell suspension from freshly trypsinized cells and incubate at 37C, 5% CO2 for 40 hours. (3)Add 5ul/well of freshly prepared BetaGlo solution and incubate at room temperature for 5 minutes. (4)Read luminescence on the ViewLux plate reader. Keywords Genomic Imprinting, Germ Cells, Embryonic Stem Cell, DNA Methylation, Peg3, qHTS, NIH roadmap, NCGC

Compound	activity change, positive = activation
Cc1oc2ncn(CC(C)C)c(=O)c2c1C(=O)N1CCN(c2ccccc2F)CC1	19.9% (inactive)
COc1ccc(CNc2nc(-c3ccc(Cl)cc3)nn2S(=O)(=O)c2ccc(C)cc2)cc1	-11.7% (inactive)
CCOC(=O)c1ccc(NC(=O)CC2C(=O)N(c3ccccc3)C(=O)N2Cc2cccs2)cc1 (stereo not drawn)	7.18% (inactive)
CCc1cc2c(cc3c(=O)n(CC(=O)N4CCN(c5cc(Cl)ccc5C)CC4)nc(CC)n32)s1	3.78% (inactive)
COc1ccccc1NC(=O)c1cc(C2CC2)nc2c1c(C)nn2-c1ccc(C)cc1	-7.45% (inactive)
Cc1ccc(C(=O)NCCSc2c(C)[nH]c3ccccc23)cc1C	-7.06% (inactive)
Cc1ccc(OCC(=O)Nc2ccc(Cl)c(-c3nc4ccccc4[nH]3)c2)cc1C	-9.61% (inactive)
O=C(CSc1nc(Nc2ccc(F)c(F)c2)c2ccccc2n1)c1ccc(Cl)cc1	-13% (inactive)
COC(=O)c1ccccc1NC(=O)c1ccc2c(=O)n3c(nc2c1)CCCCC3	-6.07% (inactive)
Cc1ccc(C)c(NC(=O)CSC2=Nc3ccccc3N=C(c3ccc(F)cc3)C2)c1	-7.52% (inactive)
Cc1nn(-c2ccc(F)cc2)c(-n2cccc2)c1C(=O)N1CCN(c2ccccc2)CC1	-3.32% (inactive)
COc1ccc(N(CC(=O)NCCc2ccc(Cl)cc2)S(=O)(=O)c2c(C)nn(C)c2C)cc1	15.7% (inactive)
Cc1ccc(S(=O)(=O)N2CCC(Oc3ccc(-n4cnnn4)cc3)CC2)cc1	-8.14% (inactive)
Cc1cc(C)cc(NC(=O)CCS(=O)(=O)c2cc3c4c(c2)CCN4C(=O)CC3)c1	-5.47% (inactive)
CC(=O)Nc1ccc(S(=O)(=O)NCC2CCC(C(=O)NCCc3ccccc3)CC2)cc1 (stereo not drawn)	-11% (inactive)
CCOC(=O)c1cnc2c(C)cc(C)cc2c1Nc1ccc(N2CCOCC2)cc1	-14.4% (inactive)
COc1ccc(OC)c(NC(=O)CSC2=Nc3ccccc3C3=NC(CC(=O)NCc4ccc(F)cc4)C(=O)N23)c1 (stereo not drawn)	-6.91% (inactive)
COc1ccc(C(=O)Nc2cccc(C(=O)OCc3cc(=O)n4c5c(sc4n3)CCCC5)c2)cc1	-92.1% (inactive)
CCOc1ccc(CNC(=O)C2CCCN(c3nnc(C)c4c(C)n(-c5ccccc5)nc34)C2)cc1 (stereo not drawn)	-17.4% (inactive)
COc1ccc(C(=O)c2oc3ccccc3c2NC(=O)COc2cccc(C)c2)cc1	-16.2% (inactive)
CN(C)S(=O)(=O)c1ccc(C(=O)N(Cc2cccnc2)c2nc3c(F)cc(F)cc3s2)cc1	-7.79% (inactive)
CC1CN(C(=O)N2CCC(C(=O)NCc3cccs3)CC2)c2ccccc2O1 (stereo not drawn)	-8.54% (inactive)

Compound	activity change, positive = activation
Cc1ccc(CN(C(=O)c2ccccc2[N+](=O)[O-])c2ccccn2)cc1	-12.4% (inactive)
CC1CCC(N2CC(=O)N(CCC3=CCCCC3)C(c3ccc(F)cc3)C2=O)CC1 (stereo not drawn)	-12.5% (inactive)
CCSc1nnc(NC(=O)c2cc(=O)c3cc(C)c(C)cc3o2)s1	-10.3% (inactive)
CCOc1ccc(OCC)c(NC(=O)c2cc(C)nc3c2c(C)nn3-c2cccc(Cl)c2C)c1	8.2% (inactive)
COc1ccc(CNC(=O)CSCc2nc(-c3ccccc3F)oc2C)cc1	-11% (inactive)
O=C(Nc1ccc(F)cc1F)c1cnn(-c2ccc(F)cc2)c1-n1cccc1	4.84% (inactive)
OC[C@H]1O[C@@H](n2cnc3c(NC4CCCC4)ncnc32)[C@H](O)[C@H]1O	-11.3% [at 60.7 µM] (inactive)
COc1ccc(CNc2nc(-c3ccc(Cl)cc3)nn2C(=O)c2ccccc2)cc1	-3.8% (inactive)
CCOC(=O)N1CCC(NC(=O)c2cnn(-c3cccc(C)c3)c2C2CCN(C(=O)OC(C)(C)C)CC2)CC1	-7.69% (inactive)
Cc1cccc(C(=O)N2c3nc(-c4ccco4)nn3C3(CCCCC3)[C@@H]3CCCC[C@@H]32)c1	-2.39% (inactive)
Cc1cccn2c(=O)c(C(=O)NC(C)c3ccccc3)cnc12 (stereo not drawn)	-15.7% (inactive)
CCc1ccccc1NC(=O)Cn1c(=O)n(CC2CCC(C(=O)NCCc3ccccc3)CC2)c(=O)c2ccccc21 (stereo not drawn)	-9.17% (inactive)
COc1ccc(Cn2cc(C(=O)c3ccc(C)cc3)c(=O)c3cc(OC)c(OC)cc32)cc1	-10.5% (inactive)
CCc1cnc2c(c1SCC(=O)N1CCC(C)CC1)c(=O)n(C)c(=O)n2C	9.05% (inactive)
CN1c2ccc(Cl)cc2-c2nc(SCC(=O)Nc3cc(F)ccc3F)ncc2S1(=O)=O	-6.64% (inactive)
CCN(CCCNC(=O)c1cc2c(=O)n(CC)c3ccccc3c2s1)Cc1ccccc1	-11.1% (inactive)
CCCC(=O)Nc1cc2nn(-c3ccccc3)nc2cc1C	-25.6% (inactive)
CCc1ccc(NC(=O)c2sc3nc4c(cc3c2N)CN(CC)CC4)cc1	-5.27% (inactive)
Cc1ccccc1CNC(=O)CCc1cn(Cc2ccccc2C)c2ccccc12	-11.9% (inactive)
CCOc1ccc(CCNC(=O)C2=C(C)C(=O)OC23CCC(C)CC3)cc1OCC (stereo not drawn)	7.79% (inactive)
CCOCCCn1c(SCC(=O)Nc2ccc(CC)cc2)nc2ccccc2c1=O	-2.25% (inactive)
